Compounds with a hit are over-represented: about 2.4% of the library has one in this group of screens.
M1 ag parental: counter-screen for M1 agonists: effect in parental CHO-K1 cells. Fluo-8 calcium fluorescence; scaled to maximal ATP response, vehicle zero. activation, % at 3 µM. 360,000 tested, 0.48% active. AID 602248, 2012; in the data active = activation above about 15%;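 also: untransfected CHO-K1 host cells lacking M1 receptor as counterscreen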
M1 PAM parental: nonselective calcium activators in parental CHO-K1 cells, primary screen, counter-screen for M1 PAM project, cell-based, Fluo-8 calcium fluorescence, full deck, 1536-well; ATP EC20; 0% at ATP EC20, 100% at ATP max; activation, % at 3 µM; 360,000 tested, 0.02% active; AID 602247, 2012;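 active = activation above the run cutoff, the mean activation of all test compounds plus 3 SD, cut at about 40% in these data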;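 also: peak over basal fluorescence ratio in a 140 s read after ATP addition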
CHRM1 agonist: human M1 muscarinic receptor agonists, primary screen, Fluo-8 calcium fluorescence, CHO-K1 cells, HTS; Muscarinic acetylcholine receptor M1 (Homo sapiens), P11229; CHO-K1 hM1, agonist mode; 0% DMSO, 100% acetylcholine EC100; activation, % at 3 µM; 360,000 tested, 0.33% active;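 active = activation above the run's mean compound activation plus 3 SD, cut at about 16% in these data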;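 also: peak over basal fluorescence ratio within a 140 s kinetic read after compound addition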
Target sequence (P11229 whole entry, looked up): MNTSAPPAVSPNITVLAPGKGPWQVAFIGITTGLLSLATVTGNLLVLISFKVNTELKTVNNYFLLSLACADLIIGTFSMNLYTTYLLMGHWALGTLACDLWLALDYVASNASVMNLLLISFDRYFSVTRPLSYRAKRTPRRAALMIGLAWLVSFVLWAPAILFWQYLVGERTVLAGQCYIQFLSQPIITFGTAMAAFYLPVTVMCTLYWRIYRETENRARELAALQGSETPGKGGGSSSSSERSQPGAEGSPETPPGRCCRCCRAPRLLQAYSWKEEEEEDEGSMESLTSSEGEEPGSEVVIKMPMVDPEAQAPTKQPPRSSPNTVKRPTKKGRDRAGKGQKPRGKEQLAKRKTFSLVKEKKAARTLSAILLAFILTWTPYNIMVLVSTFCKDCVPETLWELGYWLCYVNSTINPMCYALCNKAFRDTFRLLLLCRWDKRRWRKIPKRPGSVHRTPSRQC
CHO-K1 Ca antag: M1 antagonist counterscreen hit in parental CHO-K1 cells; 360,000 tested, 0.6% active; ATP-induced calcium, Fluo-8 fluorescence; inhibition, % at 3 µM;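 active = inhibition above a per-plate cutoff, the plate's mean sample inhibition plus 3 SD, cut at about 24% in these data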
CHRM1 antagonist: human M1 muscarinic receptor antagonists, primary screen, CHO-K1 cells, Fluo-8 calcium fluorescence, 1536-well | inhibition, % at 3 µM | 360,000 tested, 1.3% active | Muscarinic acetylcholine receptor M1 (Homo sapiens), P11229 | CHO-K1 hM1, ACh EC80 antagonist;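 active = percent inhibition above its own plate's cutoff, namely the mean of that plate's compound wells plus 3 SD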;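 also: peak over basal fluorescence ratio during 140 s after agonist addition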
CHRM1 PAM: human M1 muscarinic receptor positive allosteric modulators, primary screen, CHO-K1 cells, Fluo-8 calcium fluorescence, 1536-well; Muscarinic acetylcholine receptor M1 (Homo sapiens), P11229; CHO-K1 hM1, ACh EC20; 0% = ACh EC20, 100% = maximal ACh; 360,000 tested, 0.088% active; activation, % at 3 µM; in the data active = activation above about 19%, passing the limit was not always enough
A number is an active result; 0 = inactive.

SMILES | M1 ag parental | M1 PAM parental | CHRM1 agonist | CHO-K1 Ca antag | CHRM1 antagonist | CHRM1 PAM
CC(=O)Oc1ccc2c(c1)O/C(=C\c1ccncc1)C2=O | 18.2 | 0 | 0 | 0 | 0 | 0
CCN(CC)CCNC(C(=O)Nc1cccc(C(C)=O)c1)c1ccccc1 (configuration not stated) | 0 | 0 | 0 | 0 | 83.8 | 0
O=C(CCC1CCCC1)NCc1cccs1 | 0 | 0 | 0 | 0 | 0 | 0
OC(COC(c1ccccc1)c1ccccc1)CN1CCN(c2cccc(Cl)c2)CC1 (configuration not stated) | 0 | 0 | 0 | 0 | 0 | 0
O=C(NCCn1cc(SCC(=O)N2CCOCC2)c2ccccc21)c1c(F)cccc1F | 0 | 0 | 0 | 0 | 0 | 0
COc1cn(-c2ccccc2)nc1C(=O)NCc1ccc(C)cc1 | 0 | 0 | 0 | 0 | 0 | 0
CCCCn1c(/N=C/c2ccc(N(C)C)cc2)nc2ccccc21 | 0 | 0 | 0 | 0 | 0 | 21
O=C(Cc1ccc(S(=O)(=O)N2CCOCC2)s1)N1CCN(c2cccc(C(F)(F)F)c2)CC1 | 18 | 0 | 0 | 0 | 38 | 0
S=C(NCCc1ccccc1)Nc1ccccc1Cl | 0 | 0 | 0 | 0 | 0 | 0
O=C(Cn1nc(C(=O)O)c2ccccc2c1=O)Nc1cccc(S(=O)(=O)N2CCCCC2)c1 | 0 | 0 | 0 | 0 | 24 | 0
COc1ccc(NC2=C(C(C)=O)C(c3ccc(OC)c(OC)c3)C(C(C)=O)C(C)(O)C2)cc1 (configuration not stated) | 0 | 0 | 0 | 0 | 0 | 0
Cc1ccc(S(=O)(=O)N2CCN(C(=O)COC(=O)c3ccc(C(C)(C)C)cc3)CC2)c(C)c1 | 0 | 0 | 0 | 0 | 0 | 0
Cc1cc(NS(=O)(=O)c2ccc(NC(=O)CSc3nnc(-c4ccco4)n3Cc3ccco3)cc2)nc(C)n1 | 0 | 0 | 0 | 0 | 0 | 0
CN1CCN(C2=C(Cl)C(=O)N(Cc3ccccc3)C2=O)CC1 | 0 | 0 | 0 | 0 | 27 | 0
COc1ccc(NC(=S)NC(=O)Cc2ccccc2)cc1 | 0 | 0 | 0 | 0 | 0 | 0
Nc1c(C(=O)O)sc2nc3c(cc12)CCCC3 | 16 | 0 | 0 | 0 | 0 | 0
CCCCOC(=O)C(C)Oc1ccc(=O)n(-c2ccccc2)n1 (configuration not stated) | 0 | 0 | 0 | 0 | 0 | 0
COc1cccc(OC)c1OCCCCN1CCC(Cc2ccccc2)CC1 | 0 | 0 | 0 | 0 | 46.6 | 0
CCS(=O)(=O)c1ccc(O)c(NC(=O)COc2ccc(OC)cc2)c1 | 0 | 0 | 0 | 0 | 0 | 0
CCCOc1cccc(C(=O)NC(=S)Nc2ccc(N3CCN(C)CC3)cc2)c1 | 0 | 0 | 0 | 0 | 58.5 | 0
CCCN1CCN(CCCNC(=O)c2cc3c(=O)[nH]c4ccccc4c3s2)CC1 | 0 | 0 | 21 | 0 | 0 | 0
CN(c1ccc(C(=O)Nc2ccccn2)cc1)S(=O)(=O)c1ccccc1 | 0 | 0 | 0 | 0 | 0 | 0
COCC(C)NC(=O)c1ccc(CN2CCc3ccccc3C2)cc1 (configuration not stated) | 0 | 0 | 0 | 0 | 65 | 0
COc1cc(NC(=S)NC2CC(C)(C)NC(C)(C)C2)c(OC)cc1Cl | 0 | 0 | 36 | 0 | 0 | 0
COc1ccc(NC(=O)c2cccc(N3C(=O)C4C5C=CC(C6CC56)C4C3=O)c2)c(OC)c1 (configuration not stated) | 18.0 | 0 | 0 | 0 | 0 | 0
SMILES | M1 ag parental | M1 PAM parental | CHRM1 agonist | CHO-K1 Ca antag | CHRM1 antagonist | CHRM1 PAM
S=C(NCCCc1ccccc1)Nc1ccccc1Cl | 15 | 0 | 0 | 0 | 0 | 0
CCOC(=O)c1c(-c2ccc3ccccc3c2)csc1NC(=O)CCCC(=O)O | 0 | 0 | 0 | 0 | 0 | 0
c1ccc(Nc2ccc3c4c(cccc24)CC3)cc1 | 40 | 0 | 43 | 40 | 52 | 0
O=C(Nc1ccc2nsnc2c1)N1CCCCC1 | 0 | 0 | 0 | 0 | 0 | 0
CCn1c(=O)c2ccccc2n(Cc2cccc(C)c2)c1=O | 0 | 0 | 0 | 27 | 0 | 0
Cc1c(Cl)ccc2c1NC(=O)[C@]21N[C@@H](Cc2ccccc2)[C@H]2C(=O)N(c3ccc(F)cc3)C(=O)[C@H]21 | 0 | 0 | 17.2 | 0 | 0 | 0
O=C(c1cccc(S(=O)(=O)N2CCOCC2)c1)N(CCc1ccccc1)Cc1ccccc1 | 0 | 0 | 0 | 0 | 0 | 0
C=CCN(Cc1ccc(Br)s1)C(=O)c1ccc(OCc2c(C)noc2C)cc1 | 0 | 0 | 0 | 0 | 0 | 0
CN1CCN(c2ccc(NC(=O)c3cccc(OCc4ccccc4)c3)cc2)CC1 | 0 | 0 | 0 | 0 | 0 | 0
O=C(NCCn1cc(SCc2ccccc2F)c2ccccc21)c1c(F)cccc1F | 0 | 0 | 0 | 0 | 32 | 0
Cc1c2cnn(CC(=O)NCCCN3CCCCC3)c(=O)c2c(C)n1Cc1ccccc1 | 0 | 0 | 0 | 0 | 0 | 0
O=C(/C=C/c1ccc(F)cc1)NC(=S)NNC(=O)[C@H]1C[C@@H]1c1ccccc1 | 40 | 0 | 49 | 0 | 0 | 0
CC1CN(CCCCOc2cccc(Oc3ccccc3)c2)CC(C)O1 (configuration not stated) | 0 | 0 | 0 | 0 | 29 | 0
CCN1C(=O)c2ccccc2S(=O)c2ccc(C(=O)N3CCOCC3)cc21 (configuration not stated) | 18 | 0 | 0 | 0 | 0 | 0
O=C(CCl)NN=C(c1ccccc1)c1ccccc1 | 0 | 0 | 0 | 0 | 0 | 0
NCCNC(=O)Cc1ccc(NC(=O)Cc2ccc(Nc3ncnc4c3ncn4[C@@H]3O[C@H](CO)[C@@H](O)[C@H]3O)cc2)cc1 | 0 | 0 | 0 | 0 | 0 | 0
CCc1cc(C(=O)Nc2cc(S(=O)(=O)N(CC)CC)ccc2N2CCN(C)CC2)sc1C | 0 | 0 | 0 | 0 | 0 | 0
N=c1sccn1CC(=O)Nc1ccc(S(N)(=O)=O)cc1 | 0 | 0 | 0 | 0 | 0 | 0
c1ccc(COc2ccc(OCCCN3CCCC3)cc2)cc1 | 0 | 0 | 0 | 0 | 46 | 0
COCCCNC(=O)c1cc(S(=O)(=O)NCCCN2CCCC2=O)ccc1Cl | 0 | 0 | 0 | 0 | 0 | 0
CCn1c(N2CCN(C(=S)NCC(C)C)CC2)nc2ccccc21 | 0 | 0 | 0 | 0 | 38.8 | 0
Cc1nn(C)c2nc(-c3cccs3)cc(C(F)(F)F)c12 | 0 | 0 | 0 | 0 | 0 | 0
CCOc1ccc(C(=O)NC2CC3CCCC(C2)N3Cc2ccccc2)cc1 (configuration not stated) | 0 | 0 | 0 | 0 | 38 | 0
COc1cc2oc(=O)cc(-c3ccc(-c4ccc(F)c(Cl)c4)cc3)c2c(OC)c1OC | 0 | 0 | 0 | 0 | 0 | 0
Cn1c(SCC(=O)Nc2ccc(Cl)cc2F)nnc1-c1ccco1 | 0 | 0 | 0 | 0 | 0 | 0
C=CCNC(=S)Nc1cccc2ccccc12 | 0 | 0 | 0 | 0 | 0 | 0
CCOC(=O)C1CCCN(C(c2ccccn2)c2c(C)[nH]c3ccccc23)C1 (configuration not stated) | 0 | 0 | 27.9 | 0 | 0 | 0
